PubChem BioAssay (Tox21)
Several values for one entry are separate records, joined by “and”; a condition that tells them apart may be missing. Equal values may be shown once. Records with an inconclusive call do not appear. Where a call stands in place of a potency, no number is given. Some compounds were tested as several samples or in several runs, with calls that do not always agree. Activity calls are given as the source filed them. Unless noted, calls follow the shape of the dose curve; as a rule, active = well fitted curve in the direction sought with a large enough effect in the repeat runs; inconclusive = weak or mixed curves; inactive = no such curve, though single readings can be large; an effect the other way counts as inactive or inconclusive.

Experiments:
[1] = qHTS assay to identify small molecule antagonists of the glucocorticoid receptor (GR) signaling pathway - cell viability counter screen (AID 720693); also: nearly all actives have a fitted effect of over 55% in size
[2] = qHTS assay for identifying genotoxic compounds that show differential cytotoxicity against isogenic chicken DT40 cell lines with known DNA damage response pathways - wild type cell line (AID 743012); also: nearly all actives have a fitted effect of over 60% in size; also: potency is read from the fitted curve at half-maximal effect
Method in brief: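 Cells (DT40 wild type, 300/well) are treated with DMSO-dissolved compounds after a ~0.5 h pre-incubation and kept 40 h at 37 C/5% CO2. Viability is then measured by CellTiter-Glo luminescence following 30 min at room temperature.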

[3] = qHTS assay for identifying genotoxic compounds that show differential cytotoxicity against isogenic chicken DT40 cell lines with known DNA damage response pathways - Rev3 mutant cell line (AID 743014); also: nearly all actives have a fitted effect of over 55% in size; also: potency is read from the fitted curve at half-maximal effect
[4] = qHTS assay for identifying genotoxic compounds that show differential cytotoxicity against isogenic chicken DT40 cell lines with known DNA damage response pathways - Rad54/Ku70 mutant cell line (AID 743015); also: nearly all actives have a fitted effect of over 60% in size; also: potency is read from the fitted curve at half-maximal effect
[5] = qHTS assay to identify small molecule antagonists of the androgen receptor (AR) signaling pathway - cell viability counter screen (AID 743033; also: nearly all actives have a fitted effect of over 45% in size)
[6] = qHTS assay to identify small molecule antagonists of the androgen receptor (AR) signaling pathway using the MDA cell line - cell viability counter screen (AID 743041; also: nearly all actives have a fitted effect of over 45% in size)
Method in brief: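 MDA-kb2 AR-luc cells (MMTV-luciferase, AR/GR responsive) treated with compounds plus R1881 agonist for 16 h at 37C. CellTiter-Fluor added at 15.5 h; fluorescence read after 30 min in the same wells.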

[7] = qHTS assay to identify small molecule antagonists of the thyroid receptor (TR) signaling pathway - cell viability counter screen (AID 743064); also: nearly all actives have a fitted effect of over 50% in size; also: potency is read from the fitted curve at half-maximal effect
Method in brief: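 Same-well viability check: GH3.TRE-Luc cells stimulated with 1 nM T3 alongside test compound for 23.5 h, followed by CellTiter-Fluor fluorescence.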

[8] = qHTS assay to identify small molecule antagonists of the thyroid receptor (TR) signaling pathway (AID 743065); also: nearly all actives have a fitted effect of over 55% in size; also: potency is read from the fitted curve at half-maximal effect
Method in brief: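 GH3.TRE-Luc rat pituitary cells (two TREs driving luciferase) were dosed with compound, then stimulated with 1 nM T3 (final) for 23.5 h at 37 C. ONE-Glo luminescence was the read-out, with CellTiter-Fluor fluorescence as the cytotoxicity counter-screen.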

[9] = tested on: thyroid hormone receptor (rat, GH3 cells); test: qHTS assay to identify small molecule agonists of the thyroid receptor (TR) signaling pathway (AID 743066; calls by dose curve)
[10] = qHTS assay to identify small molecule antagonists of the estrogen receptor alpha (ER-alpha) signaling pathway - cell viability counter screen (AID 743074; calls by dose curve;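 also: HEK293 cells carrying ER-alpha-UAS-bla reporter stimulated with 17beta-estradiol; nearly all actives have a fitted effect of over 45% in size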)
[11] = qHTS assay to identify small molecule antagonists of the estrogen receptor alpha (ER-alpha) signaling pathway using the BG1 cell line - cell viability counter screen (AID 743081);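 also: compound given together with 17beta-estradiol as the ER stimulus; series mostly up to about 70 µM; nearly all actives have a fitted effect of over 45% in size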
Aromatase (Homo sapiens) = Aromatase (Homo sapiens) (UniProt P11511); test: qHTS assay to identify aromatase inhibitors (AID 743083); also: nearly all actives have a fitted effect of over 55% in size; also: potency is read from the fitted curve at half-maximal effect
Aromatase (Homo sapiens), sequence (P11511 whole entry, looked up): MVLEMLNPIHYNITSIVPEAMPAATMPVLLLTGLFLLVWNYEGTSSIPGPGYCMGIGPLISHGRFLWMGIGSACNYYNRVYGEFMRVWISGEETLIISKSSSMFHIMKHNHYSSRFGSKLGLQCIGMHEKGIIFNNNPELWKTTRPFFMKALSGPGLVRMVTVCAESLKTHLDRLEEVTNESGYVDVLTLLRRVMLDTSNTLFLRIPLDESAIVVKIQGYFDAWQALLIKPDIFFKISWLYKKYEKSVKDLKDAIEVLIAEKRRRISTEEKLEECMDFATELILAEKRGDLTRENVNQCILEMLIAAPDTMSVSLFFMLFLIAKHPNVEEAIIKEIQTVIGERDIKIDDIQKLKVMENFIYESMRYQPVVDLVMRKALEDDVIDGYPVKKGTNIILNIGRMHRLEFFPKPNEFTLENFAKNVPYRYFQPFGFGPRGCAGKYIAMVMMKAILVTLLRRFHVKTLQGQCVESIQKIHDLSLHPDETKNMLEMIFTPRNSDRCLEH

[12] = biological target: Estrogen receptor (Homo sapiens) (UniProt P03372); test: qHTS assay to identify small molecule antagonists of the estrogen receptor alpha (ER-alpha) signaling pathway (AID 743069; active = well fitted curve in the direction sought with a large enough effect in the signal ratio in the repeat runs, not every such curve was filed as active; the % refers to the signal ratio)
Estrogen receptor (Homo sapiens), sequence (P03372 whole entry, looked up): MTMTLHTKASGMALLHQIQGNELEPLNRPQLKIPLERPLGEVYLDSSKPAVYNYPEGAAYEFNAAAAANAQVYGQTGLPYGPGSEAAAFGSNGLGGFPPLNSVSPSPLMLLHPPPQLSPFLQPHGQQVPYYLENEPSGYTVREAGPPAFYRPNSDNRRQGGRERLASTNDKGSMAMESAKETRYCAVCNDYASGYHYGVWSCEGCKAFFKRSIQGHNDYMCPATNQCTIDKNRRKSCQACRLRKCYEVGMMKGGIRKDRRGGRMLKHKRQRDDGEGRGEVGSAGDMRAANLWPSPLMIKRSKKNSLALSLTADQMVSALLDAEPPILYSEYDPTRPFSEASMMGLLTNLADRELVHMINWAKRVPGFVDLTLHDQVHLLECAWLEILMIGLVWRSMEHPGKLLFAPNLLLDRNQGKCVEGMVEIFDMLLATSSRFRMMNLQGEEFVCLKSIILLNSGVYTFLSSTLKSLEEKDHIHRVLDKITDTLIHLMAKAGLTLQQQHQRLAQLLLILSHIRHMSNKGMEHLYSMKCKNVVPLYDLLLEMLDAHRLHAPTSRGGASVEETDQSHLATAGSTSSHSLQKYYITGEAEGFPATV
Method in brief: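 HEK293 ER-alpha-UAS-bla GripTite cells, held overnight in 2% charcoal-stripped FBS, 5,000 cells/well, preincubated 4 h, then compound plus 17beta-estradiol for 18 h at 37C. Beta-lactamase read by LiveBLAzer B/G FRET substrate, 2 h at room temperature.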

[13] = biological target: Estrogen receptor (Homo sapiens) (UniProt P03372); test: qHTS assay to identify small molecule agonists of the estrogen receptor alpha (ER-alpha) signaling pathway (AID 743075; calls by dose curve)
[14] = biological target: Estrogen receptor (Homo sapiens) (UniProt P03372); test: qHTS assay to identify small molecule agonists of the estrogen receptor alpha (ER-alpha) signaling pathway using the BG1 cell line (AID 743079); also: nearly all actives have a fitted effect of over 20% in size; also: potency is read from the fitted curve at half-maximal effect
[15] = qHTS assay to identify small molecule antagonists of the estrogen receptor alpha (ER-alpha) signaling pathway using the BG1 cell line (AID 743080; calls by dose curve;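 also: BG1 cells stimulated with 17beta-estradiol alongside compound; series mostly up to about 70 µM; nearly all actives have a fitted effect of over 25% in size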)
Method in brief: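 BG1-Luc-4E2 cells (endogenous full-length ER-alpha, 4xERE luciferase) hormone-starved 5 days in charcoal-stripped FBS, plated 4,000/well for 24 h, then compound plus 17beta-estradiol for 21.5 h at 37 C; ONE-Glo luminescence read.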

CCCCC(CC)COC(=O)CCCCCCCC(=O)OCC(CC)CCCC (stereo not drawn)
Potency [1]: inactive
Potency [2]: inactive
Potency [3]: inactive
Potency [4]: inactive
Potency [5]: inactive
Potency [6]: inactive
Potency [7]: inactive
Potency [8]: inactive
outcome [9]: inactive
Potency [10]: inactive
Potency [11]: inactive

O=C(O)c1ccc([N+](=O)[O-])cc1
Potency [1]: inactive
Potency [2]: inactive
Potency [3]: inactive
Potency [4]: inactive
Potency [5]: inactive
Potency [6]: inactive
Potency [7]: inactive
Potency [8]: inactive
outcome [9]: inactive
Potency [10]: inactive
Potency [11]: inactive
Potency (Aromatase (Homo sapiens)): inactive

OC1CCCC1
Potency [1]: inactive
Potency [2]: inactive
Potency [3]: inactive
Potency [4]: inactive
Potency [5]: inactive
Potency [6]: inactive
Potency [7]: inactive
Potency [8]: inactive
outcome [9]: inactive
Potency [12]: inactive
Potency [10]: inactive
Potency [13]: inactive
Potency [14]: inactive
Potency [15]: inactive
Potency [11]: inactive
Potency (Aromatase (Homo sapiens)): inactive

CC1=C(CC(=O)O)c2cc(F)ccc2/C1=C\c1ccc(S(C)=O)cc1 (stereo not drawn)
Potency [1]: inactive
Potency [2]: inactive and 68.6 µM (active)
Potency [3]: 6.86 µM (active)
Potency [4]: inactive and 24.3 µM (active)
Potency [5]: inactive
Potency [6]: inactive
Potency [7]: inactive
Potency [8]: inactive
outcome [9]: inactive
Potency [10]: inactive
Potency [11]: inactive
Potency (Aromatase (Homo sapiens)): inactive

NS(=O)(=O)c1cc2c(cc1Cl)NC=NS2(=O)=O
Potency [1]: inactive
Potency [2]: inactive
Potency [3]: inactive
Potency [4]: inactive
Potency [5]: inactive
Potency [6]: inactive
Potency [7]: inactive
Potency [8]: inactive
outcome [9]: inactive
Potency [12]: inactive
Potency [13]: inactive
Potency [14]: inactive
Potency [15]: inactive
Potency [11]: inactive
Potency (Aromatase (Homo sapiens)): inactive

CCc1ccccc1O
Potency [1]: inactive
Potency [2]: inactive
Potency [3]: inactive
Potency [4]: inactive
Potency [5]: inactive
Potency [6]: inactive
Potency [7]: inactive
Potency [8]: inactive
outcome [9]: inactive
Potency [12]: inactive
Potency [13]: inactive
Potency [14]: inactive
Potency [15]: inactive
Potency [11]: inactive
Potency (Aromatase (Homo sapiens)): inactive

CC(C)Cc1ccccc1
Potency [1]: inactive
Potency [2]: inactive
Potency [3]: inactive
Potency [4]: inactive
Potency [5]: inactive
Potency [6]: inactive
Potency [7]: inactive
Potency [8]: inactive
outcome [9]: inactive
Potency [12]: inactive
Potency [10]: inactive
Potency [13]: inactive
Potency [14]: inactive
Potency [15]: inactive
Potency [11]: inactive
Potency (Aromatase (Homo sapiens)): inactive

COCC(C)O (stereo not drawn)
Potency [1]: inactive
Potency [2]: inactive
Potency [3]: inactive
Potency [4]: inactive
Potency [5]: inactive
Potency [6]: inactive
Potency [7]: inactive
Potency [8]: inactive
outcome [9]: inactive
Potency [12]: inactive
Potency [10]: inactive
Potency [13]: inactive
Potency [14]: inactive and 61.1 µM (active)
Potency [15]: inactive
Potency [11]: inactive
Potency (Aromatase (Homo sapiens)): inactive

Cc1cc(NS(=O)(=O)c2ccc(N)cc2)no1
Potency [1]: inactive
Potency [2]: inactive
Potency [3]: inactive
Potency [4]: inactive
Potency [5]: inactive
Potency [6]: inactive
Potency [7]: inactive
Potency [8]: inactive
outcome [9]: inactive
Potency [10]: inactive
Potency [11]: inactive

CC1(C)CC(N=C=O)CC(C)(CN=C=O)C1 (stereo not drawn)
Potency [1]: inactive
Potency [2]: inactive
Potency [3]: inactive
Potency [4]: inactive
Potency [5]: inactive
Potency [6]: inactive
Potency [7]: inactive
Potency [8]: inactive
outcome [9]: inactive
Potency [12]: inactive
Potency [10]: inactive
Potency [13]: inactive
Potency [14]: inactive
Potency [15]: inactive
Potency [11]: inactive
Potency (Aromatase (Homo sapiens)): inactive

OC[C@@H](O)[C@@H](O)[C@H](O)[C@@H](O)CO
Potency [1]: inactive
Potency [2]: inactive
Potency [3]: inactive
Potency [4]: inactive
Potency [5]: inactive
Potency [6]: inactive
Potency [7]: inactive
Potency [8]: inactive
outcome [9]: inactive
Potency [12]: inactive
Potency [10]: inactive
Potency [13]: inactive
Potency [14]: inactive
Potency [15]: inactive
Potency [11]: inactive
Potency (Aromatase (Homo sapiens)): inactive

CCCCNC(N)=O
Potency [1]: inactive
Potency [2]: inactive
Potency [3]: inactive
Potency [4]: inactive
Potency [5]: inactive
Potency [6]: inactive
Potency [7]: inactive
Potency [8]: inactive
outcome [9]: inactive
Potency [10]: inactive
Potency [11]: inactive
Potency (Aromatase (Homo sapiens)): inactive

CCCCCCC(C)(C)S
Potency [1]: inactive
Potency [2]: inactive
Potency [3]: inactive
Potency [4]: inactive
Potency [5]: inactive
Potency [6]: inactive
Potency [7]: inactive
Potency [8]: inactive
outcome [9]: inactive
Potency [10]: inactive
Potency [11]: inactive
Potency (Aromatase (Homo sapiens)): inactive

ClC1=C(Cl)C(Cl)(Cl)C(Cl)=C1Cl
Potency [1]: inactive
Potency [2]: inactive and 770 nM (active)
Potency [3]: inactive and 864 nM (active)
Potency [4]: inactive and 770 nM (active)
Potency [5]: inactive
Potency [6]: inactive
Potency [7]: inactive
Potency [8]: 54.5 µM (active)
outcome [9]: inactive
Potency [12]: inactive
Potency [13]: inactive
Potency [14]: inactive
Potency [15]: inactive
Potency [11]: inactive
Potency (Aromatase (Homo sapiens)): inactive and 48.6 µM (active)

C=C(C#N)C(=O)OCC
Potency [1]: inactive
Potency [2]: inactive and 43.3 µM (active)
Potency [3]: inactive and 43.3 µM (active)
Potency [4]: inactive and 24.3 µM (active)
Potency [5]: inactive
Potency [6]: inactive
Potency [7]: inactive
Potency [8]: inactive
outcome [9]: inactive
Potency [10]: inactive
Potency [11]: inactive
Potency (Aromatase (Homo sapiens)): inactive

COC(=O)Nc1nc2ccc(Sc3ccccc3)cc2[nH]1
Potency [1]: inactive
Potency [2]: 403 nM (active) and 217 nM (active)
Potency [3]: 285 nM (active) and 217 nM (active)
Potency [4]: 403 nM (active) and 386 nM (active)
Potency [5]: inactive
Potency [6]: inactive
Potency [7]: 0.202 µM (active)
Potency [8]: 202 nM (active) and 217 nM (active)
outcome [9]: inactive
Potency [10]: inactive
Potency [11]: inactive
Potency (Aromatase (Homo sapiens)): inactive

CC(C)(N=C=O)c1cccc(C(C)(C)N=C=O)c1
Potency [1]: inactive
Potency [2]: inactive
Potency [3]: inactive
Potency [4]: inactive
Potency [5]: inactive
Potency [6]: inactive
Potency [7]: inactive
Potency [8]: inactive
outcome [9]: inactive
Potency [10]: inactive
Potency [11]: inactive
Potency (Aromatase (Homo sapiens)): inactive

Clc1ccc(Cl)c(Cl)c1Cl
Potency [1]: inactive
Potency [2]: inactive
Potency [3]: inactive
Potency [4]: inactive
Potency [5]: inactive
Potency [6]: inactive
Potency [7]: inactive
Potency [8]: inactive
outcome [9]: inactive
Potency [10]: inactive
Potency [11]: inactive
Potency (Aromatase (Homo sapiens)): inactive
